Laboratory results reported in PubChem BioAssay (EPA / NIEHS).
Records with an inconclusive call do not appear. Activity calls are given as the source filed them. How the source made its calls, unless noted: active means hit-call score of the fitted dose curve at least 0.9, where 1 is the maximum; inactive means score below 0.9.

Experiments:
[1] = target: Paired box protein Pax-6 (Homo sapiens) (UniProt P26367); assay: ATG_Pax6_CIS: Attagene CIS-FACTORIAL HepG2 Assay for human Paired Box 6 (PAX6) (AID 2282956); conditions: HepG2 CIS-FACTORIAL PAX6 reporter transcription, RNA readout; actives raise or lower the signal
Sequence of Paired box protein Pax-6 (Homo sapiens) (P26367 whole entry, looked up): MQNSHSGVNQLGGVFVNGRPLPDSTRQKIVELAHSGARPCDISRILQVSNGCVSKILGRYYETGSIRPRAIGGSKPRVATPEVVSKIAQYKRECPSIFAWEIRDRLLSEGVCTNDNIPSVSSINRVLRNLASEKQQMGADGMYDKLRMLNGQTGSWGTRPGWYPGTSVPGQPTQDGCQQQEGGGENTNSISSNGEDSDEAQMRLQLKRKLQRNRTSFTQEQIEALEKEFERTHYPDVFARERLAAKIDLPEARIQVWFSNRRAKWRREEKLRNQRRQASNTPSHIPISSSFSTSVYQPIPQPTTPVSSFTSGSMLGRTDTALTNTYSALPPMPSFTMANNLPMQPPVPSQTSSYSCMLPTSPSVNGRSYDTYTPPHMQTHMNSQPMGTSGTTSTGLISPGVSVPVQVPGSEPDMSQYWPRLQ
In short: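 HepG2 cells transiently transfected with cis-promoter-driven multiplexed reporter units sensing endogenous transcription factor activity; 24 h chemical exposure. Reporter mRNA quantified by RT-PCR, 6-FAM labelling, HpaI digestion and capillary electrophoresis; bidirectional fit versus DMSO baseline.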

[2] = ATG_PXRE_CIS: Attagene CIS-FACTORIAL HepG2 Assay for human Pregnane X Receptor Element (PXRE) (AID 2282957); conditions: HepG2 Attagene CIS-FACTORIAL PXRE reporter, mRNA; actives raise or lower the signal
In short: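 Transiently transfected HepG2 cells were dosed and incubated for 24 h. RNA was then isolated, DNase-treated, reverse-transcribed and reporter sequences amplified. Labeled, HpaI-digested fragments were quantified by capillary electrophoresis against DMSO.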

[3] = ATG_RORE_CIS: Attagene CIS-FACTORIAL HepG2 Assay for human RAR-related Orphan Receptor Element (RORE) (AID 2282959); conditions: HepG2 Attagene cis-factorial RORE reporter, mRNA; actives raise or lower the signal
In short: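 Transiently transfected HepG2 reporter cells were treated 24 h. Reporter transcripts were detected by RT-PCR and capillary electrophoresis, with bidirectional fitting against DMSO.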

[4] = ATG_SREBP_CIS: Attagene CIS-FACTORIAL HepG2 Assay for human Sterol Regulatory Element Binding (SREBP) (AID 2282962); conditions: HepG2 Attagene cis-factorial SREBP reporter, mRNA; actives raise or lower the signal
In short: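 HepG2 cells transiently transfected with multiplexed cis-promoter reporter units sensing endogenous transcription factors; reporter mRNA measured 24 h after dosing by RT-PCR, 6-FAM labeling, HpaI digestion and capillary electrophoresis. Bidirectional fit versus DMSO.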

[5] = target: Signal transducer and activator of transcription 3 (Homo sapiens) (UniProt P40763); assay: ATG_STAT3_CIS: Attagene CIS-FACTORIAL HepG2 Assay for human Signal Transducer and Activator of Transcription 3 (STAT3) (AID 2282963); conditions: HepG2, Attagene cis-factorial STAT3 reporter transcription; actives raise or lower the signal
Sequence of Signal transducer and activator of transcription 3 (Homo sapiens) (P40763 whole entry, looked up): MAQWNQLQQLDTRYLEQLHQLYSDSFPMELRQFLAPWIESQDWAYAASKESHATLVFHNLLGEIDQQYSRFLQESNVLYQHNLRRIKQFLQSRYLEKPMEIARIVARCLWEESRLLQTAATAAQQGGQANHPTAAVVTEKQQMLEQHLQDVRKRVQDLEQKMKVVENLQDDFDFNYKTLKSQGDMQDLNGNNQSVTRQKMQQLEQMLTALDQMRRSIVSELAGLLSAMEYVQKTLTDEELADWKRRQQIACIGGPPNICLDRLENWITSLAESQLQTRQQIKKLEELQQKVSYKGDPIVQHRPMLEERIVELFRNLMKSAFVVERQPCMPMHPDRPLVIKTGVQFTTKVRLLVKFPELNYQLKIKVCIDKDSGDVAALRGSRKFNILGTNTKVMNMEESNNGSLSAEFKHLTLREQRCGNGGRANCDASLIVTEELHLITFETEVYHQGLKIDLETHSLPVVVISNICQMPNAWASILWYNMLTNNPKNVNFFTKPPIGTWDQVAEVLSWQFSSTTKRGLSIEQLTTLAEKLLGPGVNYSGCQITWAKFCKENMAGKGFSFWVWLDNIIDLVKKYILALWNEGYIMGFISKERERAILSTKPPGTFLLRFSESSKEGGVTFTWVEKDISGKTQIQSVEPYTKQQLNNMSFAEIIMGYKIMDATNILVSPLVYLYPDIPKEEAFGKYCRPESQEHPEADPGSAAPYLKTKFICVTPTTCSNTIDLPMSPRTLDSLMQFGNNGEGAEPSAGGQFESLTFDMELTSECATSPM
In short: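 After a 24 h compound incubation, total RNA from MRTU-transfected HepG2 cells was converted to cDNA and reporter sequences PCR-amplified, labelled and profiled by capillary electrophoresis. Gain and loss of signal were referenced to DMSO.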

[6] = ATG_TA_CIS: Attagene CIS-FACTORIAL HepG2 Assay for human TA Basal Promoter (AID 2282964); conditions: HepG2 Attagene CIS-factorial TA basal promoter reporter; actives raise or lower the signal
In short: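 HepG2 cells transiently transfected with multiple reporter units under cis promoter elements, reporting endogenous transcription factor activity; this endpoint tracks the TA basal promoter as background control. Reporter mRNA after 24 h dosing measured by RT-PCR/capillary electrophoresis; bidirectional fits versus DMSO.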

[7] = ATG_TCF_b_cat_CIS: Attagene CIS-FACTORIAL HepG2 Assay for human T-Cell-Factor with beta-catenin (TCF/b-cat) (AID 2282965); conditions: HepG2 TCF/beta-catenin cis-reporter transcription, actives raise or lower the signal
In short: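 Endogenous transcription factor activity is captured through cis-promoter reporter constructs transiently introduced into human HepG2 liver cells. Induced reporter mRNA is measured after 24 h and fitted bidirectionally relative to DMSO.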

[8] = ATG_TAL_CIS: Attagene CIS-FACTORIAL HepG2 Assay for human TAL Basal Promoter (AID 2282966); conditions: HepG2 Attagene cis-factorial TAL promoter reporter; actives raise or lower the signal;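 further: background control endpoint measuring basal TAL promoter reporter mRNA not a specific factor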
In short: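 Readout: reporter mRNA, fluorescence by CE. System: HepG2, transient multi-reporter transfection, endogenous TF activity. Exposure: 24 h. Analysis: bidirectional, DMSO-normalized; background control.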

[9] = ATG_TGFb_CIS: Attagene CIS-FACTORIAL HepG2 Assay for human Transforming Growth Factor (TGF) (AID 2282967); conditions: HepG2 Attagene CIS TGFb reporter, mRNA transcription; actives raise or lower the signal
In short: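 HepG2 cells transiently transfected with cis-promoter-driven multiple reporter units measure endogenous TF activity; reporter mRNA quantified at 24 h by RT-PCR, FAM labeling, HpaI digestion and capillary electrophoresis. Bidirectional fit vs DMSO.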

[10] = ATG_VDRE_CIS: Attagene CIS-FACTORIAL HepG2 Assay for human Vitamin D Receptor Element (VDRE) (AID 2282968); conditions: HepG2 VDRE cis-reporter transcription, actives raise or lower the signal
In short: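 In transiently transfected HepG2 liver cells, gain or loss of reporter mRNA after 24 h exposure is scored relative to DMSO, using fluorescence detection by capillary electrophoresis of RT-PCR products.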

[11] = target: Estrogen receptor (Homo sapiens) (UniProt P03372); assay: ATG_ERa_TRANS: Attagene TRANS-FACTORIAL HepG2 Assay for human Estrogen Receptor alpha (ERa) (AID 2282970; active means hit-call score of the fitted dose curve at least 0.9, where 1 is the maximum); conditions: HepG2 Attagene TRANS ERa GAL4 reporter, mRNA
Sequence of Estrogen receptor (Homo sapiens) (P03372 whole entry, looked up, the tested form may be a part): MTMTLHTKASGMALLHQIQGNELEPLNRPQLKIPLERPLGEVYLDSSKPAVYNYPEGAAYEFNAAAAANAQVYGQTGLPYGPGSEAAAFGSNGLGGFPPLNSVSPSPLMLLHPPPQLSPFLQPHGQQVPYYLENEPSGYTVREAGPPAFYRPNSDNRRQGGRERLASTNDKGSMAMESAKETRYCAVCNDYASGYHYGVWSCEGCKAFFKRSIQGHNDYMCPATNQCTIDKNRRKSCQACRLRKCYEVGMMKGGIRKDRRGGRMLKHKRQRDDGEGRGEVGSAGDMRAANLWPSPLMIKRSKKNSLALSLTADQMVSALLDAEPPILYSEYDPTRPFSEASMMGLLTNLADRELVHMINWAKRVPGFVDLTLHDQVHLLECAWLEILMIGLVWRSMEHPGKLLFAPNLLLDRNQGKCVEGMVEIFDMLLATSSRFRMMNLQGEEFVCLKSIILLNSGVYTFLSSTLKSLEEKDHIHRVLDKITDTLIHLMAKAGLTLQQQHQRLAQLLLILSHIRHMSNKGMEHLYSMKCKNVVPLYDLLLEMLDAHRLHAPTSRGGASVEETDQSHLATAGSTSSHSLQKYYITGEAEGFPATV
In short: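 Transactivation via ERa-Gal4 chimera in HepG2; 24 hour incubation; reporter mRNA detected by fluorescence RT-PCR and capillary electrophoresis.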

[12] = target: Steroid hormone receptor ERR1 (Homo sapiens) (UniProt P11474); assay: ATG_ERRa_TRANS: Attagene TRANS-FACTORIAL HepG2 Assay for human Estrogen-Related Receptor alpha (ERRa) (AID 2282971; active means hit-call score of the fitted dose curve at least 0.9, where 1 is the maximum); conditions: HepG2 Attagene TRANS reporter, ERRa transactivation
Sequence of Steroid hormone receptor ERR1 (Homo sapiens) (P11474 whole entry, looked up, the tested form may be a part): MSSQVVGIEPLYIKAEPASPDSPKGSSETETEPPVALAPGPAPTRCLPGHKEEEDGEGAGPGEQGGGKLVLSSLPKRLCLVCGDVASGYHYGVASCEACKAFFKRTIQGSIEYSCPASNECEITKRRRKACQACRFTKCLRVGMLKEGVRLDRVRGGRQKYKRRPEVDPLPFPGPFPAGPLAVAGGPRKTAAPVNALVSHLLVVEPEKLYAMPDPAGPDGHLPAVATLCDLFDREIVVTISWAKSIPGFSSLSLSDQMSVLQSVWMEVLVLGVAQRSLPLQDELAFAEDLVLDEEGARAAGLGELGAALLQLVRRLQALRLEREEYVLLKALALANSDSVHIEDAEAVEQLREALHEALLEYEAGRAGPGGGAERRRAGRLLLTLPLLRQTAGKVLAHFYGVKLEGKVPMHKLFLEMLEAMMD
In short: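 HepG2 cells were transiently transfected with multiple GAL4-UAS reporter units, then dosed with compound for 24 h. Total RNA was reverse-transcribed, reporter cDNA PCR-amplified and fluorescently labelled, and fragments resolved by capillary electrophoresis; induction was compared with DMSO.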

[13] = target: X-box-binding protein 1 (Homo sapiens) (UniProt P17861); assay: ATG_Xbp1_CIS: Attagene CIS-FACTORIAL HepG2 Assay for human X-box Binding Protein 1 (XBP1) (AID 2282972); conditions: HepG2 XBP1 cis-element reporter, Attagene multiplex; actives raise or lower the signal
Sequence of X-box-binding protein 1 (Homo sapiens) (P17861 whole entry, looked up): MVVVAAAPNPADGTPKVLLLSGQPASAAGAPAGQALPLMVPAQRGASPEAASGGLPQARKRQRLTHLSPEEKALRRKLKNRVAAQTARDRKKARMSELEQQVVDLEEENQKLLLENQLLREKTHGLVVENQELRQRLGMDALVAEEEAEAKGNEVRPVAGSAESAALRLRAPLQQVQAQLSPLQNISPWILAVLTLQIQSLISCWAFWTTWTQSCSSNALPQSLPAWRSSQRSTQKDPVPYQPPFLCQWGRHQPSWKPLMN
In short: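 HepG2 cells transiently transfected with multiple cis-element reporter units report endogenous TF activity; 24 h exposure, then reporter mRNA measured by RT-PCR, 6-FAM labelling, HpaI digestion and capillary electrophoresis. Bidirectional fitting versus DMSO.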

[14] = ATG_M_19_TRANS: Attagene TRANS-FACTORIAL HepG2 Assay for M19 Transcription Factor (Internal Marker) (AID 2282974; active means hit-call score of the fitted dose curve at least 0.9, where 1 is the maximum); conditions: HepG2 Attagene TRANS-FACTORIAL M19 internal marker reporter
In short: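 Using RT-PCR and capillary electrophoresis, reporter mRNA from transiently transfected human HepG2 cells was quantified following 24 h exposure; activity was fitted in the positive direction against DMSO.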

[15] = target: Transcription factor Sp1 (Homo sapiens) (UniProt P08047); assay: ATG_Sp1_CIS: Attagene CIS-FACTORIAL HepG2 Assay for human Specificity Protein 1 (Sp1) (AID 2282961); conditions: HepG2 Sp1 cis-reporter transcription, actives raise or lower the signal
Sequence of Transcription factor Sp1 (Homo sapiens) (P08047 whole entry, looked up, the tested form may be a part): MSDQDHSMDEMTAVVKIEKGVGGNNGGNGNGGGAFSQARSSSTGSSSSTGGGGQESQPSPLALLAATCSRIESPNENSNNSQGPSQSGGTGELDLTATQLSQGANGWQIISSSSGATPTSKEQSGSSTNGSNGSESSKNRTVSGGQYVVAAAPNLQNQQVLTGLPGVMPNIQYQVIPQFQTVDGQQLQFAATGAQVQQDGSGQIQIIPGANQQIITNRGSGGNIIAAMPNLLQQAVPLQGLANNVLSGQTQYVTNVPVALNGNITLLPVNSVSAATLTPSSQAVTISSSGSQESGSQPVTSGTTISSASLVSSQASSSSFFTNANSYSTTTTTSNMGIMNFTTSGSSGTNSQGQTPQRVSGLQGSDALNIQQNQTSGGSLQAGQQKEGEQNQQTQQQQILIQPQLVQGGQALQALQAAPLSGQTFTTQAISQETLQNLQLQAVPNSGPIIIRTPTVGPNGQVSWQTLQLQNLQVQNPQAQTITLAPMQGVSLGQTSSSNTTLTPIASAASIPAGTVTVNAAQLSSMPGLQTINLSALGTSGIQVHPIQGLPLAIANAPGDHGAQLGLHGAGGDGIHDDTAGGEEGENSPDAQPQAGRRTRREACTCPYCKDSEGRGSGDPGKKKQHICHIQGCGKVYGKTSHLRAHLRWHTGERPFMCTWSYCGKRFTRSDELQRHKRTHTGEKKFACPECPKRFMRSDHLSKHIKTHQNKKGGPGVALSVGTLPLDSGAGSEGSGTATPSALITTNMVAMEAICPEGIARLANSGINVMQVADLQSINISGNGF
In short: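 Endpoint reflects endogenous Sp1 transcriptional activity, not an exogenous fusion protein: HepG2 cells with transfected cis-regulated reporters, 24 h dosing, RT-PCR/capillary electrophoresis mRNA read-out, DMSO-normalised bidirectional fit.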

[16] = target: Nuclear receptor subfamily 1 group I member 3 (Homo sapiens) (UniProt Q14994); assay: ATG_CAR_TRANS: Attagene TRANS-FACTORIAL HepG2 Assay for human Constitutive Androstane Receptor (CAR) (AID 2282969; active means hit-call score of the fitted dose curve at least 0.9, where 1 is the maximum;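 further: activators raise reporter mRNA above DMSO so AC50 marks induction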); conditions: HepG2 Attagene TRANS-FACTORIAL CAR reporter
Sequence of Nuclear receptor subfamily 1 group I member 3 (Homo sapiens) (Q14994 whole entry, looked up, the tested form may be a part): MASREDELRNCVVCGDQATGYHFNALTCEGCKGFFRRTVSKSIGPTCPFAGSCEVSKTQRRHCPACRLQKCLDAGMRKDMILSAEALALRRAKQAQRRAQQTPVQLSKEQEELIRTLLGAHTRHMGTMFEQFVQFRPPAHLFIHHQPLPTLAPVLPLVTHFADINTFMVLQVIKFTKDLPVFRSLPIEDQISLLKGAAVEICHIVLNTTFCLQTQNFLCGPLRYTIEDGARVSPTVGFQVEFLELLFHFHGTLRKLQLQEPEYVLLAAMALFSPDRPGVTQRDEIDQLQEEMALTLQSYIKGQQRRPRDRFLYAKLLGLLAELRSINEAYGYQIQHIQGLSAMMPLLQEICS
In short: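 Readout is reporter mRNA induction, quantified by fluorescent primer extension and capillary electrophoresis after RT-PCR. Cells were HepG2 transiently carrying chimeric NR-Gal4 constructs with GAL4-UAS reporters, treated for 24 h; activity scored upward from DMSO.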

[17] = ATG_GAL4_TRANS: Attagene TRANS-FACTORIAL HepG2 Assay for GAL4 (Internal Marker) (AID 2282976; active means hit-call score of the fitted dose curve at least 0.9, where 1 is the maximum); conditions: HepG2 Attagene TRANS GAL4 internal marker reporter
In short: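 Fluorescence from capillary electrophoresis of labelled RT-PCR products quantifies reporter mRNA induction after 24 h dosing of HepG2 cells carrying transfected GAL4-UAS reporter transcription units. Vehicle DMSO serves as baseline.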

[18] = ATG_Sox_CIS: Attagene CIS-FACTORIAL HepG2 Assay for human SRY-box transcription factor (SOX) (AID 2282960); conditions: HepG2 Attagene cis-factorial SOX reporter, mRNA; actives raise or lower the signal
In short: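 Gain- or loss-of-signal endpoint, fitted bidirectionally with DMSO as negative control. Based on reporter mRNA from transfected HepG2 cells harvested 24 h post-treatment and quantified via RT-PCR and capillary electrophoresis.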

[19] = target: Estrogen-related receptor gamma (Homo sapiens) (UniProt P62508); assay: ATG_ERRg_TRANS: Attagene TRANS-FACTORIAL HepG2 Assay for human Estrogen-Related Receptor gamma (ERRg) (AID 2282977; active means hit-call score of the fitted dose curve at least 0.9, where 1 is the maximum;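 further: hits increase reporter signal over DMSO so potencies reflect activators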); conditions: HepG2 Attagene TRANS reporter, ERRg transactivation
Sequence of Estrogen-related receptor gamma (Homo sapiens) (P62508 whole entry, looked up, the tested form may be a part): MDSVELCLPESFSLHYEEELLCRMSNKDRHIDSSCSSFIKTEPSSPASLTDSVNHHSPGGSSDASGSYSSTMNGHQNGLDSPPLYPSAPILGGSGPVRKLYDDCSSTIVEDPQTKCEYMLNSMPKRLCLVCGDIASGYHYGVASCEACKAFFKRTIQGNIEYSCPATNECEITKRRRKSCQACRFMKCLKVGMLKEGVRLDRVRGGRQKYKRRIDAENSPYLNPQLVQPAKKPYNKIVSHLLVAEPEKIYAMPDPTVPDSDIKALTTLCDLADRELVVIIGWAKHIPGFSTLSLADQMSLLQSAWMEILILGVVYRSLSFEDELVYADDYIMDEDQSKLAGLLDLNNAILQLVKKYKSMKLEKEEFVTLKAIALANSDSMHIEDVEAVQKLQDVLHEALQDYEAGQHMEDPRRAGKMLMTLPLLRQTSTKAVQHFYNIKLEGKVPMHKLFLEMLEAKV
In short: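 HepG2 cells transiently transfected with multiplexed GAL4-UAS reporter units and chimeric NR-Gal4 constructs were exposed to test chemicals for 24 h. Reporter mRNA was measured by RT-PCR, 6-FAM primer extension, HpaI digestion and capillary electrophoresis; gain-of-signal versus DMSO.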

Measured: AC50

CO[Si](OC)(OC)c1ccccc1
not listed: [15] | [16] | [17] | [18] | [19]
inactive: all other assays above

CC(=O)NS(=O)(=O)c1ccc(N)cc1
not listed: [6] | [12] | [14] | [18] | [19]
inactive: all other assays above

CC(=O)OCc1ccco1
not listed: [3] | [14] | [17]
inactive: all other assays above

Cc1ccc([N+](=O)[O-])cc1S(=O)(=O)O
active: [15] 156 µM
not listed: [7] | [12] | [16] | [17] | [18] | [19]
inactive: all other assays above

CO[Si](CCC1CCC2OC2C1)(OC)OC (configuration not stated)
not listed: [3] | [7] | [9] | [11] | [12] | [16] | [19]
inactive: all other assays above

ON(Cc1ccccc1)Cc1ccccc1
active: [2] 41.6 µM
not listed: [3] | [12] | [17] | [19]
inactive: all other assays above

O=[N+]([O-])C1(Br)COCOC1
active: [15] 50.2 µM | [7] 55.7 µM | [13] 53.1 µM
not listed: [16] | [18] | [19]
inactive: all other assays above

CCOC(=O)Cc1cccc2ccccc12
active: [2] 71.7 µM
not listed: [3] | [5] | [12] | [16] | [17]
inactive: all other assays above

COc1ccc([C@@H]2CC(=O)c3c(O)cc(O[C@@H]4O[C@H](CO[C@@H]5O[C@@H](C)[C@H](O)[C@@H](O)[C@H]5O)[C@@H](O)[C@H](O)[C@H]4O)cc3O2)cc1OC
not listed: [3] | [6] | [12] | [14] | [16] | [19]
inactive: all other assays above

C=C(C)C(=O)OCC(C)C
not listed: [6] | [7] | [12] | [15] | [16] | [17] | [19]
inactive: all other assays above

OCCN(CCO)c1ccccc1
not listed: [3] | [12] | [16] | [19]
inactive: all other assays above

C=C(C)[C@H]1CC=C(C)CC1
active: [2] 51 µM
not listed: [3] | [7] | [10] | [12] | [14] | [19]
inactive: all other assays above
